# Test results from PubChem BioAssay (NCI).
# This is part of a sample that, as a whole, favours compounds with a hit. Of some 83,000 tested, about 20% had one in any assay.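 Values shown are percent growth following 48 h exposure of cells in 96-well plates to a single concentration of compound; below 10 was considered active.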 Unmarked numbers belong to inactive results. The source made the active and inactive calls.
# Tested on: SK-MEL-5 melanoma
# Experiment: NCI-60 one-dose screen, 48 h (100 = growth as untreated, 0 = no growth, -100 = all killed)
# Details: 10 µM
# Description: Growth inhibition of the SK-MEL-5 human tumor cell line is measured as a screen for anti-cancer activity. Cells are grown in 96 well plates and exposed to the test compound for 48 hours. Compounds are tested at a single concentration, which is 10^-5 M for most compounds. The reported endpoint is percent growth (GI% or GIPRCNT), where numbers from 0 - 100% represent growth inhibition, and numbers from -100% - 0 represent cell death. For example, a value of 40 represents 60% growth inhibition. A value of 0 means no net growth occurred over the course of the experiment. A value of -40 indicates 40% of cells at the beginning of the experiment died by the end of the experiment. A value of -100 means all cells are dead at the end of the experiment.
# NCI-60 Human Tumor Cell Lines Screen was performed using the standard one-dose NCI protocol, which is described in more detail at https://dtp.cancer.gov/discovery_development/nci-60/default.htm.
# Compounds with GIPRCNT values below 10 were considered active. Activity score was based on GIPRCNT using the following formula: […]
# Score is 0 for GIPRCNT values of 100 or above, 50 for GIPRCNT values of 0, and 100 for GIPRCNT values of -100.
row,SMILES,growth
1,CCOC(=O)c1coc(C(=O)OCC)c1C(=O)OCC,108%
2,Cc1cc(C)cc(NCCC#N)c1,107%
3,CN(C)c1ccc(C(c2ccc(O)cc2)c2ccc(N(C)C)cc2)cc1,90.5%
4,N#C/C(=C\c1cc(O)c(O)c(O)c1)C(N)=O,101%
5,COc1ccc(C2OC(N)=C(O)C2=O)cc1OC (stereo not given),102%
6,O=C(O)c1cccc([N+](=O)[O-])c1,107%
7,c1c(-c2cc(C3CC3)[nH]n2)n[nH]c1C1CC1,82.1%
8,O=C(O)CCCCNC(=O)c1ccccc1,101%
9,S=c1[nH]ccn1-c1ccccc1Cl,112%
10,Cc1ncc(C#N)c(N)n1,89.9%
11,O=[N+]([O-])c1ccc(S(=O)(=O)NN=C2CCCCC2)cc1,105%
12,CC(C)OC(C(=O)O)c1ccccc1 (stereo not given),105%
13,Cc1ccc(/C=C2\SC(=S)N(c3ccc(F)cc3)C2=O)o1,88.2%
14,O=C(CN1CCNCC1)N1CCOCC1,110%
15,O=C1OC(c2ccc(F)cc2)CC1CN1CCOCC1 (stereo not given),104%
16,O=C(Cc1nc2ccc([N+](=O)[O-])cc2nc1CC(=O)c1ccccc1)c1ccccc1,55%
17,COc1ccccc1NC(=O)c1cc2cc(Br)ccc2cc1O,-74.6% (active)
18,CCC(=O)Oc1ccc(OC)cc1,107%
19,Nc1ccc(N=Nc2ccc(S(=O)(=O)O)cc2)c2ccccc12,94.4%
20,O=C(Nc1cc(-c2ccccc2)[nH]n1)c1ccc(Cl)cc1,87.6%

row,SMILES,growth
1,O=C(CCl)N1CCN(C/C=C/c2ccccc2)CC1,86.6%
2,CCOC(=O)CCCS(C)(=O)=O,102%
3,Oc1ccc(Cc2ccccc2)c2cccnc12,3.49% (active)
4,O=C(O)/C=C/C(=O)NCc1ccccc1,101%
5,CCOC(=O)C(O)C(O)C(=O)OCC (stereo not given),97.5%
6,CCC(C)(O)c1ccc(C)cc1 (stereo not given),98.5%
7,S=C1CCCCCN1,107%
8,N#CC1(Nc2ccc3c4c(cccc24)CC3)CCCCC1,91.6%
9,COc1ccc(/C(C#N)=C2C=C/C(=N/O)c3ccccc3\2)cc1,-28.9% (active)
10,C#Cc1cccc(NC(=O)c2ccc(Cl)cc2Cl)c1,91.1%
11,CC1CCCC(CC(N)=O)CC1 (stereo not given),103%
12,CC1=CC(C)(C)NC(=S)N1c1ccc(S(=O)(=O)O)c2cccc(S(=O)(=O)O)c12,101%
13,COC(=O)C(O)c1ccccc1 (stereo not given),104%
14,CCO/C=C1\SC(=S)N(c2cccc(C)c2)C1=O,102%
15,CC(=O)OCCO,102%
16,O=C1c2ccccc2C(=O)c2c1ccc(C(=O)O)c2[N+](=O)[O-],109%
17,O=C1Cc2ccccc2C(=O)O1,105%
18,O=C(O)C(O)c1ccccc1 (stereo not given),101%
19,COc1cc(C(=O)N/N=C/c2cccc([N+](=O)[O-])c2)cc(OC)c1OC,19%
20,C/C(=N\O)C1(O)CCCCC1,87.9%
